Compound activity (PubChem BioAssay)
Shiga inhibitor: A qHTS for Small Molecule Inhibitors of Shiga Toxin. Vero cells, Shiga toxin protein synthesis inhibition reporter. inhibition, % at 38.7 µM. 290,000 tested, 9.2% active; in the data active means inhibition mostly above about 28%, no sharp cut-off; inactive means mostly below about 43%; further: 0% is about no effect
AMA1-RON2 inh: qHTS for Inhibitors of AMA1-RON; Towards Development of Antimalarial Drug Lead: Primary Screen | 360,000 tested, 0.2% active | AlphaScreen AMA1-biotinylated RON2 peptide binding | Potency, µM (highest dose often 58.2 µM), inactives show at the highest dose activity change, negative = inhibition, usual class: inhibitors | Plasmodium falciparum AMA1 (3D7) - RON2 peptide interaction; active means well fitted inhibition curve with a large enough effect; inconclusive means small, poorly fitted or top-dose-only effect; inactive means no such curve, though single readings can be large or run the other way;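 further: potency means the concentration at half of the fitted maximal effect; 0% = vehicle wells and -100% = peptide control; nearly all actives have a fitted effect of over 45% in size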
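AMA1 (3D7) with his tag at 25 nM final met compounds first, then biotinylated RON2 peptide at 25 nM; detection used donor plus acceptor beads, 10 µg/mL apiece, read by AlphaScreen after 30 min at room temperature.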
Lassa entry inh: qHTS for Inhibitors of binding or entry into cells for Lassa Virus. Lassa virus pseudotype entry inhibition, cell reporter. Potency, µM (highest dose often 37.9 µM), for inactives: at the top dose activity change, negative = inhibition, actives largely listed as inhibitors. 300,000 tested, 1.2% active. AID 540256, 2011; calls by dose curve; tested in HEK293 cells; further: potency means the concentration at half of the fitted maximal effect; on the % scale 0 is the no-effect control and ±100 the full control effect; nearly all actives have a fitted effect of over 50% in size
CHX counter: Cycloheximide Counterscreen for Small Molecule Inhibitors of Shiga Toxin; cell reporter, cycloheximide protein synthesis inhibition counterscreen; 300,000 tested, 12% active; max response, %; in the data active means max response mostly above about 13%, no sharp cut-off; inactive means mostly below about 14%; further: read at 38.3 µM for the half of the compounds with a filed dose; 0% is about no effect
Marburg entry inh: qHTS for inhibitors of binding or entry into cells for Marburg Virus. Marburg virus pseudotyped entry inhibition, cell reporter. Potency, µM (doses to about 37.8 µM), for inactives: at the highest dose activity change, negative = inhibition, most hits filed as inhibitors. 300,000 tested, 1.8% active; calls by dose curve; tested in HEK293 cells; further: potency means the concentration at half of the fitted maximal effect; on the % scale 0 is the no-effect control and ±100 the full control effect
* = called active by the depositor; ? = inconclusive; · = no result given; [ ] = remark or other dose. The full list was thinned out, with hits kept by preference.

SMILES	Shiga inhibitor	AMA1-RON2 inh	Lassa entry inh	CHX counter	Marburg entry inh
COc1ccc(OCC(O)CN2CCCCCC2)cc1 (stereo not given)	-4.7	-3.0%	11.8%[14.3 µM]	-1.8	7.2%
COC(=O)c1cccc(NC(=O)Nc2ccccc2OC)c1	43.4*	-11.4%	2.4%	23.1*	?
Cc1cc(N2CCOCC2)nc2ccccc12	48.9*	-4.3%	7.7%	14.8*	18.1%
Cc1ccc(NC(=O)CC(=O)Nc2ccc(C)c(C)c2)cc1C	-7.9	1.7%	5.8%	-5.5	-4.4%[46.1 µM]
COc1ccccc1N=Nc1c(C)[nH][nH]c1=O	35.3	41.9%	-10.6%	11.2	7.6%
S=C(N/N=C/c1cccs1)NC1CC2CCC1C2 (stereo not given)	46.5*	10.7%	-10.2%	24.0*	?
CC(C)c1ccc(NC(=O)COc2nncc3ccccc23)cc1	42.5*	-2.7%	20.4%	24.1*	24.5%[46.1 µM]
Cc1nn(C)c(=O)n1-c1ccc(OCc2ccccc2)cc1	89.0*	-4.7%	-19.9%	43.8*	0.1%
COc1cc(OC)c(NC(=O)Nc2ccc3c(c2)N(C)C(=O)c2ccccc2S3)cc1Cl	·	·	-23.8%[46.1 µM]	·	10µM*
S=c1[nH]nc(-c2ccc(Cl)cc2Cl)n1-c1ccccc1	·	152.8%	·	39.7*	·
Cc1ccc(Cl)cc1NC(=O)COC(=O)C12CC3CC(CC(C3)C1)C2	35.9	-12.6%	-27.4%	-2.7	-4.7%
CC(=O)c1cc2c(=O)c3cc(C)ccc3oc2nc1C	120.7*	4.9%	?	29.5*	-0.2%
CCOC(=O)c1cc(-c2ccccc2)n(CCC(=O)Nc2ccc(Cl)c(C(F)(F)F)c2)c1C	·	·	-24.7%[46.1 µM]	·	·
Cc1cccc(NC(=O)CSc2cn(CC(=O)N3CCOCC3)c3ccccc23)c1C	·	·	15.8%[46.1 µM]	·	·
Nc1ccc(-c2nc3ccccc3o2)cc1	90.9*	-8.4%	·	57.5*	·
CC(NC(=O)CN1C(=O)NC2(CCc3ccccc32)C1=O)c1ccc2c(c1)OCCO2 (stereo not given)	·	-2.2%	·	·	·
Cc1[nH]c2ccccc2c1C(=O)CSc1nncn1C	-2.2	-18.1%	17.4%	-1.1	0.3%
COc1ccc(/C=N/NC(=O)c2nc(-c3ccccc3)cc(-c3ccccc3)n2)cc1O	10.9	-10.9%	?	28.7*	17.8µM*
O=C(CSc1nnc(-c2ccccc2Cl)o1)N1CCCC1	72.9*	1.3%	2.82µM*	51.4*	?
C/C(=N\NC(=O)c1ccccc1C)c1ccc(NC(=O)c2cccs2)cc1	113.8*	3.9%	-14.4%	45.8*	-25.2%
NC(Cc1ccc(F)cc1)c1csc(Nc2ccccn2)n1 (stereo not given)	·	31.5%	·	·	·
S=c1[nH]nc(-c2ccc(Cl)cc2Cl)n1-c1ccc2c(c1)OCCO2	46.3*	84.4%	?	20.6*	10.8%
CC(=O)Nc1cccc(/C(C)=N/Nc2nc3ccccc3s2)c1	113.1*	24.4%	?	38.6*	?
CCCn1c(C)cc(C(=O)CN2C(=O)c3cccc(N)c3C2=O)c1C	14.0	20.3%	?	17.2*	-0.4%
O=[N+]([O-])c1nc2ccccc2[nH]1	·	9.4%	21.6%	·	?
SMILES	Shiga inhibitor	AMA1-RON2 inh	Lassa entry inh	CHX counter	Marburg entry inh
O=C(Nc1ccccc1)Nc1cccc2nsnc12	85.7	42.2%	?	34.4*	?
O=C(NCCCNC(=O)c1ccco1)c1ccc(Cl)cc1	85.5*	-1.7%	·	31.5*	?
COc1ccc2c(CNC3CCCCCC3)c(C(=O)O)n(Cc3ccc(C)cc3)c2c1	·	·	-14.4%[46.1 µM]	·	·
O=C(/C=C/c1ccccc1)NC(=S)NNC(=O)c1cccnc1	-5.9	37.9%	21.3%	-3.5	6.9%
c1ccc(CSc2nnc(-c3cccnc3)o2)cc1	73.6*	-9.7%	18.2%	30.9*	12.2%
Cc1cn2nc(N)c3ccccc3c2n1	28.9	8.7%	-7.2%	18.9*	2.2%[46.1 µM]
CCC(C)(C)C1CCc2[nH]nc(C(=O)N/N=C(\C)c3ccco3)c2C1 (stereo not given)	106.7*	86.8%	?	61.0*	?
O=C(Cc1ccc(Cl)cc1)Nc1ccc(Br)cn1	71.9*	-4.1%	·	35.8*	·
COc1ccc(C(=O)NC2CC(C)(C)Cc3c2cnn3-c2ccccc2)cc1OC (stereo not given)	-4.8	-1.3%	-13.6%[46.1 µM]	-1.5	?
O=C(NCCc1ccccc1Cl)c1ccc2c(c1)nc1n2CCOC1	·	·	0.1%[46.1 µM]	·	·
CCCn1cccc(C(=O)Nc2ccc(OC)cc2)c1=O	53.4	2.2%	?	22.2*	?
CCN(CC)S(=O)(=O)c1cc(C(=O)Nc2cccnc2)ccc1Cl	16.0	34.0%	15.1%	4.6	4.3%
CC(=O)c1ccc(N2Cc3ccccc3C2=NC(=O)c2cccs2)cc1	60.5*	-8.8%	7.94µM*	26.0*	?
COc1ccc([C@]23Cc4cc(OC)c(OC)cc4[C@H](O2)C2=C(CCCC2=O)O3)cc1	·	·	·	·	6.0%[14.2 µM]
CC1CCCN(C(=O)c2sc3cc([N+](=O)[O-])ccc3c2Cl)C1 (stereo not given)	84.8*	-27.0%	-18.8%	32.1*	-17.2%
COc1cc(O)c(C(CCN2CCOCC2)c2ccc(N(C)C)cc2)c(OC)c1 (stereo not given)	1.9	20µM*	·	-6.7	·
N=c1n(CCN2CCCC2)c2ccccc2n1CC(O)c1ccco1 (stereo not given)	22.3	-1.9%	?	0.1	?
Cc1cc(NS(=O)(=O)c2ccc(NC(=O)COc3ccc(C#N)cc3)cc2)nc(C)n1	·	-3.3%	8.7%	·	21.2%
Cc1ccc(-c2nc3ncccc3n2O)cc1	27.1	-2.8%	·	7.5	·
CCN1C(=O)NC(CCc2ccccc2)C(C(C)=O)=C1C (stereo not given)	·	·	·	·	-8.9%[14.2 µM]
NCCNS(=O)(=O)c1cccc2c(Cl)cccc12	-8.8	·	-28.7%	-7.5	11.2µM*
CC(=O)COc1ccc2c(C)c(-c3ccccc3)c(=O)oc2c1	58.2*	-8.1%	-9.5%	45.1*	-25.4%[46.1 µM]
Cc1ccc(Cn2nnc(C(=O)Nc3cccc(C)c3C)c2N)cc1	-1.6	-1.5%	-2.3%	1.9	?
Cc1ccc(C)c(NC(=O)Cn2c(SCC(=O)NCc3ccccc3)nc3ccccc32)c1	·	·	-18.0%[46.1 µM]	·	·
COc1ccc(NC(=S)c2ccc3ccccc3n2)cc1	59.9*	-11.0%	·	45.3*	·
SMILES	Shiga inhibitor	AMA1-RON2 inh	Lassa entry inh	CHX counter	Marburg entry inh
Cc1ccccc1NC(=O)Nc1ccccn1	·	-2.8%	·	28.0*	·
Cc1ccc(-c2nc3c(c(SCC(=O)Nc4cccc(C(=O)O)c4)n2)Cc2cccc(C)c2O3)cc1	·	·	-6.7%[46.1 µM]	·	-25.9%[46.1 µM]
OC1CCC(NC(=S)Nc2ccc(SC(F)F)cc2)CC1 (stereo not given)	75.0*	7.6%	6.8%[46.1 µM]	36.0*	?
CC(=O)Nc1ccc2c(c1)OCCO2	-1.9	7.2%	3.7%	0.2	6.1%
CCOc1cc(CNC2CCCC2)cc(Cl)c1OCc1ccc(F)cc1	-23.2	-2.7%	?	-6.3	5.8µM*
CC1=C(C(=O)OCc2ccccc2)C(/C=C/c2ccccc2)NC(=S)N1 (stereo not given)	22.3	-11.2%[11.6 µM]	12.6µM*	12.9	?
